# The full data set covers some 8,800 targets. This sample favours those with a hit. About 0.5% of all pairs of compound and target were hits. Unmarked numbers belong to inactive results.
# Tests used:
# Assay in all cases: log2 fold change, soluble protein after heating vs DMSO (PISA); higher = thermal stabilisation; K562 lysate, 10 uM; active = over 0.2 and 3.5 SD of the protein, either way, in both replicates (recomputed)
# alvocidib = compound: CN1CC[C@H](c2c(O)cc(O)c3c(=O)cc(-c4ccccc4Cl)oc23)[C@H](O)C1 [alvocidib]
# How it was run: (§1)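 Soluble protein was defined as the supernatant remaining after 21,000xg for 90 min, following pooling of heated aliquots and adjustment to 0.5% NP-40 at 4°C. Before that, crude K562 extract at 1 mg/mL protein in PBS pH 7.4 with 1 mM MgCl2 was treated with 10 μM compound for 30 min and heated for 3 min across 48°C-58°C. Quantification used TMTpro 16plex LC-MS/MS with channel sums equalised, and values are log-two fold changes in thermal stability relative to solvent controls from duplicates.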
# Tubastatin A = compound: CN1CCc2c(c3ccccc3n2Cc2ccc(C(=O)NO)cc2)C1 [Tubastatin A]
# How it was run: as §1
# [1] = compound: CNC(=O)C1=CC=CC=C1NC2=NC(=NC=C2Cl)NC3=C(C=C(C=C3)N4CCOCC4)OC
# How it was run: as §1
# [2] = compound: CNc1nc(-c2ccc3c(N)n[nH]c3c2)cc(N2C[C@@H](C(=O)NC3CCCCC3)CC[C@H]2C)n1
# How it was run: as §1
# encorafenib = compound: COC(=O)N[C@@H](C)CNc1nccc(-c2cn(C(C)C)nc2-c2cc(Cl)cc(NS(C)(=O)=O)c2F)n1 [encorafenib]
# How it was run: as §1
# [3] = compound: COC(=O)[C@H](CCSC)NC(=O)C1=C(C=C(C=C1)NC[C@H](CS)N)C2=CC=CC=C2
# How it was run: as §1
# alisertib = compound: COc1cc(Nc2ncc3c(n2)-c2ccc(Cl)cc2C(c2c(F)cccc2OC)=NC3)ccc1C(=O)O [alisertib]
# How it was run: as §1
# [4] = compound: COc1cc2nc(-c3cc(F)ccc3O)nc(N[C@@H]3CNC[C@H]3C(C)(C)O)c2cc1OC
# How it was run: as §1
# gefitinib = compound: COc1cc2ncnc(Nc3ccc(F)c(Cl)c3)c2cc1OCCCN1CCOCC1 [gefitinib]
# How it was run: as §1
# defactinib = compound: CNC(=O)c1ccc(Nc2ncc(C(F)(F)F)c(NCc3nccnc3N(C)S(C)(=O)=O)n2)cc1 [defactinib]
# How it was run: as §1
# Sequence of UniProt Q96SQ9 (Q96SQ9 whole entry, looked up): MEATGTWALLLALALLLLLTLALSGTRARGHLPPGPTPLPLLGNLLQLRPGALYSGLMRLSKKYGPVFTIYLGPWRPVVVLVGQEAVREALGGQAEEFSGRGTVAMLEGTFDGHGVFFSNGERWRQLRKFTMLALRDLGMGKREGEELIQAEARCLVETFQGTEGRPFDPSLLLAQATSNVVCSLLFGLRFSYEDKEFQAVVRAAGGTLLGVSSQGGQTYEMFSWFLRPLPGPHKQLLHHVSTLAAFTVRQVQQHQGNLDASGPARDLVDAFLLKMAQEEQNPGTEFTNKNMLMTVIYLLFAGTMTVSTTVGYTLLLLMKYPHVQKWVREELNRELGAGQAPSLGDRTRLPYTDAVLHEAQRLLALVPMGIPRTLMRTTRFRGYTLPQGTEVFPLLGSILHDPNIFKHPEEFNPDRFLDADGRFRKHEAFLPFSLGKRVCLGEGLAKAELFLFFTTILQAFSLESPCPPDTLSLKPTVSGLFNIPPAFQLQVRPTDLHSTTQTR
# Sequence of UniProt Q9BSY9 (Q9BSY9 whole entry, looked up): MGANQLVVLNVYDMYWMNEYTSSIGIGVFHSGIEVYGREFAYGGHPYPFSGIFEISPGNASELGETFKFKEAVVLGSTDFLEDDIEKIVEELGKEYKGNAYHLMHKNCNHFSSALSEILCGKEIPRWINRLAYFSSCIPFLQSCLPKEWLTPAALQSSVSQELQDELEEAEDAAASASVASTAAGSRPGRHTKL
# Sequence of UniProt Q6ZWL3 (Q6ZWL3 whole entry, looked up): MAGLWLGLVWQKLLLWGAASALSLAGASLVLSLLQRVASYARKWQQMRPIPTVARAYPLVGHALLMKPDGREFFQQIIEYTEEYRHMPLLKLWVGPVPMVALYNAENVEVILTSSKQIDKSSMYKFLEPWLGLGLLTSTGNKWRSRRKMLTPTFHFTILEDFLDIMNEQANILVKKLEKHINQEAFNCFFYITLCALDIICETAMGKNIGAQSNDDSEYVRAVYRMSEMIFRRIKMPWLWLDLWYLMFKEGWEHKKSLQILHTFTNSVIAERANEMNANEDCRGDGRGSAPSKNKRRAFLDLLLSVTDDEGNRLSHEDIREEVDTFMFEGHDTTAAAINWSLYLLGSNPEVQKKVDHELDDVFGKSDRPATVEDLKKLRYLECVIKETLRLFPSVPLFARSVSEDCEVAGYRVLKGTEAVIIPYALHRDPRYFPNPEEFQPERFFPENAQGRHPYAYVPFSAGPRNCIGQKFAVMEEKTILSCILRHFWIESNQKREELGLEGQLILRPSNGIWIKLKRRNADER
# Sequence of UniProt Q6ZPD9 (Q6ZPD9 whole entry, looked up): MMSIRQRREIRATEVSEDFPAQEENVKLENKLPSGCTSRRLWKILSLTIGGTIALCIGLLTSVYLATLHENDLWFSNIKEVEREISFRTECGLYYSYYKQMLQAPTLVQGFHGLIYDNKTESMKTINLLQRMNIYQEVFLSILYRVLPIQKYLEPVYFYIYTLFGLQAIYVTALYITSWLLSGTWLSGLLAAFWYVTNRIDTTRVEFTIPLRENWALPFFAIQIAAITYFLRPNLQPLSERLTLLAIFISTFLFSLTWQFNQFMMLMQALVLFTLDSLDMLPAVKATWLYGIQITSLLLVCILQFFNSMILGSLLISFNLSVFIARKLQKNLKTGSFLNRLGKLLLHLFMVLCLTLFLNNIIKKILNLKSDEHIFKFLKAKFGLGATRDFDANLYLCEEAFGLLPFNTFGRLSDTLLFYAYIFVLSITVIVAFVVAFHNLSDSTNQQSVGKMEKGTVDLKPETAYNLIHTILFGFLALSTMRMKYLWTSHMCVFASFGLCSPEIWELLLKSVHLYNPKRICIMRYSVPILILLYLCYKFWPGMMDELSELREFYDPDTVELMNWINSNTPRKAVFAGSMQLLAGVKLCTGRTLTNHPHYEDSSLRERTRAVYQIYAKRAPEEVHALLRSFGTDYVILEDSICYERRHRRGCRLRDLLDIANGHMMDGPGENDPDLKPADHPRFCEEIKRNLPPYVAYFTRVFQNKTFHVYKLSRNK
# Sequence of UniProt Q7Z460 (Q7Z460 whole entry, looked up): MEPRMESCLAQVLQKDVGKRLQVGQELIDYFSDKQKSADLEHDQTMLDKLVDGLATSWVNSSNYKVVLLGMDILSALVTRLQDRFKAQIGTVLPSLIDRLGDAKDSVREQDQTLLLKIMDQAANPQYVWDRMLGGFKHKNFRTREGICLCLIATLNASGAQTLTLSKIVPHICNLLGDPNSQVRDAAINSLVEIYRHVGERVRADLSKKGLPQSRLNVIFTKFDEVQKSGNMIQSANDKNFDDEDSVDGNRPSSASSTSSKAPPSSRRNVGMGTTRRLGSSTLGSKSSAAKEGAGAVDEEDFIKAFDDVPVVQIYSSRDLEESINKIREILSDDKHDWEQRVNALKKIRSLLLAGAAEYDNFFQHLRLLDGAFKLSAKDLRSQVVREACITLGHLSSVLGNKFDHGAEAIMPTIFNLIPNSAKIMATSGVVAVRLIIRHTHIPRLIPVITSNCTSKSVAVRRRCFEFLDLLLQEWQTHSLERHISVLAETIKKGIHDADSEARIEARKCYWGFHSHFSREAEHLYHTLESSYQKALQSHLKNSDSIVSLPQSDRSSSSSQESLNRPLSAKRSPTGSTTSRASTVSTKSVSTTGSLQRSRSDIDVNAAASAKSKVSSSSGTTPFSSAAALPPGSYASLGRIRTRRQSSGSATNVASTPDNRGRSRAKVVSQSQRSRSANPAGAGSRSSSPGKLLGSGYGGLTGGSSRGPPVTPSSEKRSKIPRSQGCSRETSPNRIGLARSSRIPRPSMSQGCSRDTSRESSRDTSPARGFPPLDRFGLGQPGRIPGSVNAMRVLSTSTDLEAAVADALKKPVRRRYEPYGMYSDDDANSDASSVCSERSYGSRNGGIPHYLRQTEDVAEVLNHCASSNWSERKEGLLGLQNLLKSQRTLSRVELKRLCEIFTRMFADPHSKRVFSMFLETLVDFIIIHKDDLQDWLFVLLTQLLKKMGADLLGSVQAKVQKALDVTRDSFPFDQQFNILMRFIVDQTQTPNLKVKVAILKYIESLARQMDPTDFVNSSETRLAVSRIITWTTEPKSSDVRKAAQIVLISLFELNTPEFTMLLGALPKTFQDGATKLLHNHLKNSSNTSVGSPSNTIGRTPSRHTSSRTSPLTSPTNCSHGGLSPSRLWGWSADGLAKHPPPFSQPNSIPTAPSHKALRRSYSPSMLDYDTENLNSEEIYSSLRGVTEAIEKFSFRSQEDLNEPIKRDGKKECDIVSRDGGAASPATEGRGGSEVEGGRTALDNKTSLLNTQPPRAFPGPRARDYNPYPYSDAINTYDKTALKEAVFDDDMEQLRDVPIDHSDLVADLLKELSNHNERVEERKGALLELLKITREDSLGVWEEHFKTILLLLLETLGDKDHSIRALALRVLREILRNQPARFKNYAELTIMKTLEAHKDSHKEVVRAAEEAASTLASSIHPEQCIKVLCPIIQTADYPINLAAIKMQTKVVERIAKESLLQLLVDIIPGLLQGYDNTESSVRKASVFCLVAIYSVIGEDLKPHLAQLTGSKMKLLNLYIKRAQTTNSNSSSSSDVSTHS
# Sequence of UniProt Q8WXC6 (Q8WXC6 whole entry, looked up): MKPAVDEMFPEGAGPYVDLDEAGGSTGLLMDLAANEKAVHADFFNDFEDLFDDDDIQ
# Sequence of UniProt P50570 (P50570 whole entry, looked up): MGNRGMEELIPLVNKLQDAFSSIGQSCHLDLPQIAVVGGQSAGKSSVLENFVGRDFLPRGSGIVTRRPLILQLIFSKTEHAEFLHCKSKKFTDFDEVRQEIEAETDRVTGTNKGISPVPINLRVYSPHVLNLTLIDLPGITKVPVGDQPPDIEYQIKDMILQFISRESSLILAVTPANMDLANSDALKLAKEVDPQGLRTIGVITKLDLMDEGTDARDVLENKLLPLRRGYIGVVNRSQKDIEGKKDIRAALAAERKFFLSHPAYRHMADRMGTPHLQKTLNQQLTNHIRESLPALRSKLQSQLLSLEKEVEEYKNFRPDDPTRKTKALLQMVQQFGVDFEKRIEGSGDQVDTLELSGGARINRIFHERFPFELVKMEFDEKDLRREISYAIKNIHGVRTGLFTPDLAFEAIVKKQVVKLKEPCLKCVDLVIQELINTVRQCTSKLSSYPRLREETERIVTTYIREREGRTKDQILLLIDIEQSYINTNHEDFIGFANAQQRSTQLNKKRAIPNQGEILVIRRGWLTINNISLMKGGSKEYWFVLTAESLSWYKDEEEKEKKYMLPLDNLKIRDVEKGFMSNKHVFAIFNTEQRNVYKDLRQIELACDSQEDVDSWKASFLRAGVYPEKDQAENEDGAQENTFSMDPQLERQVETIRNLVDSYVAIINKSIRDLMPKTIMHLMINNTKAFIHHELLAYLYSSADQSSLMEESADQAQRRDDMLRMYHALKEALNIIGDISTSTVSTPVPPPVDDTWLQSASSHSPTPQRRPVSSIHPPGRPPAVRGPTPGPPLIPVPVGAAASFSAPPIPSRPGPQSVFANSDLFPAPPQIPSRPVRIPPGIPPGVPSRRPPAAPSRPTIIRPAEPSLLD
# Sequence of UniProt O14810 (O14810 whole entry, looked up): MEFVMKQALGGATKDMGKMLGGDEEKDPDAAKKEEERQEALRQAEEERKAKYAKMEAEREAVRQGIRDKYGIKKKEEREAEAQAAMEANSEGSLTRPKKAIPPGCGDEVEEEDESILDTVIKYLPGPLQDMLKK
# Sequence of UniProt Q16527 (Q16527 whole entry, looked up): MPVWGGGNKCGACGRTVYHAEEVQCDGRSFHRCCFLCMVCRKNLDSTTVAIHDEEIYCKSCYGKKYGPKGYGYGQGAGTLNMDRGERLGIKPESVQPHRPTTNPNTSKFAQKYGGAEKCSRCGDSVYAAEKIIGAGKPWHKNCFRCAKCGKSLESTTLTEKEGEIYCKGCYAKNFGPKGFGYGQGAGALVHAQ
# Sequence of UniProt Q9P003 (Q9P003 whole entry, looked up): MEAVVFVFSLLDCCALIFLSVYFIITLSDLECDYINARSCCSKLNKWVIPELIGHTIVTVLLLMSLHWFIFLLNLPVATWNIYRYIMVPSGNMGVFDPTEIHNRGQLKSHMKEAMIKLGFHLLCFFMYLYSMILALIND
Target,log2 fold change (alvocidib),log2 fold change (Tubastatin A),log2 fold change [1],log2 fold change [2],log2 fold change (encorafenib),log2 fold change [3],log2 fold change (alisertib),log2 fold change [4],log2 fold change (gefitinib),log2 fold change (defactinib)
DNM2 isoform 4 (UniProt P50570),-0.16,-0.095,-0.278,0.055,0.13,0.06,-0.007,-0.032,0.029,–
DPY19L3 (UniProt Q6ZPD9),–,–,-0.105,–,0,-0.096,–,-0.042,–,-0.039
CHMP4A (UniProt H0YIN6),-0.197,0.193,–,0.528,–,–,–,0.104,–,–
CINP isoform 3 (UniProt Q9BW66),-0.056,-0.107,–,0.028,0.003,0.062,0,0.064,-0.24,-0.056
CSNK1A1 (UniProt P48729),0.007,-0.105,–,0.019,0.081,-0.005,–,0.049,-0.005,0.077
DLGAP5 isoform 3 (UniProt Q15398),0,–,–,-0.051,–,–,–,–,–,–
CXCL14 (UniProt O95715),–,–,–,–,-0.034,0.066,–,–,–,-0.235
CSDE1 isoform 3 (UniProt O75534),0.029,-0.014,–,–,–,–,-0.011,0.28,-0.09,–
CSNK1D (UniProt P48730),0.244,-0.085,–,-0.091,0.041,0.013,0,-0.131,-0.023,0.103
CRLS1 (UniProt Q9UJA2),0.056,0.007,0.068,–,–,–,0.076,-0.017,0.079,–
CSNK1G3 isoform 4 (UniProt Q9Y6M4),–,–,–,–,–,–,–,0.53,–,–
CYP4V2 (UniProt Q6ZWL3),–,-0.1,-0.007,0.045,–,–,–,-0.066,–,–
DESI2 (UniProt Q9BSY9),-0.07,–,–,–,-0.057,-0.014,–,–,–,0.016
CNOT2 (UniProt F8VRS8),–,–,0.004,–,–,–,–,–,–,–
DHX32 (UniProt Q7L7V1),0.019,0.027,0.044,–,0.062,0.048,0.017,–,0.02,-0.043
CPLX1 (UniProt O14810),–,0.04,–,-0.127,-0.017,-0.415,–,-0.005,–,0.144

Target,log2 fold change (alvocidib),log2 fold change (Tubastatin A),log2 fold change [1],log2 fold change [2],log2 fold change (encorafenib),log2 fold change [3],log2 fold change (alisertib),log2 fold change [4],log2 fold change (gefitinib),log2 fold change (defactinib)
DDR1 isoform 5 (UniProt Q08345),-0.034,0.052,–,0.147,0.044,-0.094,0,–,0.046,–
COL12A1 (UniProt Q99715),–,–,0.095,0.531,0.003,-0.092,–,1.32 (active),–,-0.059
"CSNK2A1, A0A2R8Y4D6",–,–,–,–,–,–,–,0.06,–,–
CSRP2 (UniProt Q16527),-0.028,–,–,–,-0.046,-0.056,–,–,–,–
COL6A3 (UniProt P12111),0.045,0.017,-0.126,0.13,–,–,-0.323,–,0.164,–
COPS9 (UniProt Q8WXC6),–,-0.272,0.087,–,–,–,–,0.163,–,–
CLASP1 isoform 4 (UniProt Q7Z460),–,–,0.046,–,–,–,0.063,–,0.107,0.223
CLIP1 isoform 2 (UniProt P30622),0.029,0.117,-0.085,0.088,-0.012,-0.015,-0.033,-0.017,-0.005,–
CNIH4 (UniProt Q9P003),–,0.1,0.048,0.049,0.06,-0.249,0.1,0.031,0.17,0.442
DALRD3 (UniProt Q5D0E6),-0.016,–,-0.026,–,0.054,-0.391,–,-0.004,–,0.033
CSAD isoform 3 (UniProt Q9Y600),–,0.082,-0.044,–,–,–,–,–,–,–
DAZAP1 (UniProt K7EQ02),–,–,–,–,–,–,0.071,–,-0.084,–
DHRS13 (UniProt Q6UX07),–,-0.087,-0.083,0.004,–,–,-0.211,-0.138,0.036,–
CYP2S1 isoform 2 (UniProt Q96SQ9),–,0.027,-0.085,-0.151,0.024,0,–,-0.219,–,-0.022
CLASP2 (UniProt O75122),-0.139,-0.066,–,–,0.058,-0.071,0.182,0.037,-0.047,0.002
CHFR (UniProt Q96EP1),–,-0.052,0.004,-0.032,0.063,-0.084,0.033,0.008,-0.03,-0.61 (active)

# — the supplement of paper PMC10849652
